# Structures can show the parent of a compound that is named as a salt. A number with no mark means an inactive call.
# How the values were obtained:
# Conditions in all cases: 20 µM
# [1] = test system: Salmonella enterica typhimurium; assay: growth AUC normalised to DMSO control (fraction of control); higher = less growth inhibition, active = hit call of the paper
# In short: (§1)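 Pathogens were passaged twice under anaerobic conditions, then inoculated into pre-reduced mGAM plates at a starting OD578 of 0.01, with compound at 20 μM and 1% DMSO, and sealed with breathable membranes. For Haemophilus parainfluenzae, the medium was supplemented with hemin and NAD. OD578 was read every hour for 24 h in three biological replicates. Growth-curve AUC was calculated by the trapezoidal rule up to the exponential-to-stationary transition and normalised to DMSO controls on the same plate.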
# Shigella flexneri = assay: as above
# In short: as §1
# Vibrio cholerae = assay: as above
# In short: as §1
# [2] = test system: Yersinia pseudotuberculosis; assay: as above
# In short: as §1
# P. vulgatus RND KO = assay: growth AUC normalised to DMSO control (median) (fraction of control); higher = less growth inhibition, active = hit call of the paper
# In short: (§2)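 In 96-well plates of mGAM seeded at OD578 0.01, strains that had been passaged twice overnight without oxygen were exposed to approved-drug library compounds at 20 μM with 1% DMSO. Hourly OD578 readings were taken for 24 h in an anaerobic incubator. The trapezoidal-rule area under the curve, with curves truncated at entry into stationary phase, was expressed relative to same-plate vehicle wells as the median of three biological replicates.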
# P. vulgatus WT = assay: as above
# In short: as §2
# [3] = test system: S. enterica typhimurium WT; assay: as above
# In short: as §2
# [4] = test system: S. enterica typhimurium tolC KO; assay: as above
# In short: as §2
# 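Throughout, for growth AUC normalised to DMSO control (median): active when median AUC fell below 0.1.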
SMILES,growth AUC normalised to DMSO control [1],growth AUC normalised to DMSO control (Shigella flexneri),growth AUC normalised to DMSO control (Vibrio cholerae),growth AUC normalised to DMSO control [2],growth AUC normalised to DMSO control (P. vulgatus RND KO),growth AUC normalised to DMSO control (P. vulgatus WT),growth AUC normalised to DMSO control [3],growth AUC normalised to DMSO control [4]
CCCC(=O)Nc1ccc(OCC(O)CNC(C)C)c(C(C)=O)c1 (stereo not given) [Acebutolol hydrochloride],1,0.995,1.01,1.01,1.01,1.01,1,1.01
"OC(CCN1CCCCC1)(c1ccccc1)C1CCCCC1 (stereo not given) [Trihexyphenidyl-D,L hydrochloride]",1,0.996,0.961,1.02,1.02,1.04,1.01,0.986
CC(C)(O/N=C(\C(=O)N[C@@H]1C(=O)N2C(C(=O)[O-])=C(C[n+]3ccccc3)CS[C@H]12)c1csc(N)n1)C(=O)O [Ceftazidime pentahydrate],0.016 (active),0.0524 (active),0.494 (active),0.186 (active),0.0283 (active),0.0233 (active),0.214,0.0609 (active)
CN[C@@H]1[C@@H](O)[C@@H](O[C@@H]2[C@@H](O)[C@H](O[C@H]3OC(CN)=CC[C@H]3N)[C@@H](N)C[C@H]2N)OC[C@]1(C)O [Sisomicin sulfate],1,0.986,0.996,0.982,0.994,1,1,1.01
CCOC(=O)C1=C(C)NC(C)=C(C(=O)OC)C1c1cccc(Cl)c1Cl (stereo not given) [Felodipine],0.987,1,1,0.883,1.01,1.03,1,1
OCCN1CCN(CC/C=C2/c3ccccc3Sc3ccc(Cl)cc32)CC1 [Zuclopenthixol dihydrochloride],0.996,0.972,0.946,0.998,0.928,0.962,0.992,0.887
Cc1ccc(S(=O)(=O)NC(=O)NN2CCCCCC2)cc1 [Tolazamide],1.02,1.04,1.03,0.997,1.01,1.02,1.01,0.999
CN1CCN(c2c(F)cc3c(=O)c(C(=O)O)cn4c3c2SCC4)CC1 [Rufloxacin],0.006 (active),0.0254 (active),0.0252 (active),0.0274 (active),0.63,0.47,0.0284 (active),0.00853 (active)
CCOc1ccccc1OCC1CNCCO1 (stereo not given) [Viloxazine hydrochloride],0.997,0.979,0.987,0.961,1,0.985,0.99,0.995
CC(C)(C)NC(=O)[C@@H]1C[C@@H]2CCCC[C@@H]2CN1C[C@@H](O)[C@H](Cc1ccccc1)NC(=O)[C@H](CC(N)=O)NC(=O)c1ccc2ccccc2n1 [Saquinavir mesylate],1.01,1.02,1.04,1.03,0.859,0.89,1.02,1
CCCN(CCC)C(=O)C(CCC(=O)O)NC(=O)c1ccccc1 (stereo not given) [Proglumide],1.01,1.04,1.05,1.02,1.02,1.06,1,0.99
CCC1(C)CC(=O)NC1=O (stereo not given) [Ethosuximide],1.02,1.02,1.03,0.999,1.02,1.05,1,0.963
OC(CCCN1CCCCC1)(c1ccccc1)c1ccccc1 [Diphenidol hydrochloride],0.999,1,1,1.01,1.04,1.04,1,0.987
Clc1ccc2nsnc2c1NC1=NCCN1 [Tizanidine hydrochloride],0.977,0.988,0.993,1,0.992,1,1.01,0.998
CN1C(=O)CC(c2ccccc2)C1=O (stereo not given) [Phensuximide],1.01,1.04,1.03,1.02,1.02,1.04,1,0.993
Clc1ccc(CO/N=C(\Cn2ccnc2)c2ccc(Cl)cc2Cl)c(Cl)c1 [Oxiconazole nitrate],1.02,1.04,1.05,0.983,1.01,1.04,1,0.909
CNCCCC1c2ccccc2C=Cc2ccccc21 [Protriptyline hydrochloride],0.973,1,0.997,1,0.913,0.882,0.996,0.951
CC(C)(C(=O)O)c1ccc(C(O)CCCN2CCC(C(O)(c3ccccc3)c3ccccc3)CC2)cc1 (stereo not given) [Fexofenadine hydrochloride],1.02,1.02,1.04,0.99,1.01,1.01,1.01,1
Cc1cccn2c(=O)c(-c3nnn[nH]3)cnc12 [Pemirolast potassium],0.968,0.946,0.921,0.964,0.998,1.01,0.993,0.995
C=C[C@H]1CN2CC[C@H]1C[C@@H]2[C@@H](O)c1ccnc2ccc(OC)cc12 [Quinidine hydrochloride monohydrate],0.991,0.996,0.985,0.991,0.998,1.03,0.99,0.997
CCCCNc1cc(C(=O)O)cc(S(N)(=O)=O)c1Oc1ccccc1 [Bumetanide],0.969,0.991,0.982,0.995,1.01,1.01,0.996,0.991
CCOC(=O)[C@H](CCc1ccccc1)N[C@@H](C)C(=O)N1[C@H](C(=O)O)C[C@@H]2CCC[C@@H]21 [Ramipril],1.02,1.06,1.07,1.01,0.985,0.99,1.01,1
CO/N=C(\C(=O)N[C@@H]1C(=O)N2C(C(=O)O)=C(COC(N)=O)CS[C@H]12)c1ccco1 [Cefuroxime sodium salt],0.0484 (active),0.0576 (active),0.0553 (active),0.0424 (active),0.011 (active),0.0132 (active),0.342,0.00393 (active)
C[C@@H](O)[C@H]1C(=O)N2C(C(=O)O)=C(S[C@@H]3CN[C@H](C(=O)N(C)C)C3)[C@H](C)[C@H]12 [Meropenem],0.00502 (active),0.0408 (active),0.844,0.0586 (active),0.0122 (active),0.0155 (active),0.00861 (active),0.00577 (active)
CCN(CCO)CCCC(C)Nc1ccnc2cc(Cl)ccc12 (stereo not given) [Hydroxychloroquine sulfate],1,0.988,1.01,1.01,1.02,1.01,1,0.995
CC12CC3CC(C)(C1)CC(N)(C3)C2 [Memantine hydrochloride],0.997,0.99,1.01,0.985,1.01,1.02,1.01,1
C#C[C@]1(OC(C)=O)CC[C@H]2[C@@H]3CCC4=CC(=NO)CC[C@@H]4[C@H]3CC[C@@]21CC (mixture of isomers) [Norgestimate],0.995,0.971,0.984,0.988,0.836,0.88,0.999,0.955
CCN(CC)C(=O)/C(C#N)=C/c1cc(O)c(O)c([N+](=O)[O-])c1 [Entacapone],1.02,1.04,1.07,0.998,0.987,0.996,0.997,1
CCCCOc1ccc(CC(=O)NO)cc1 [Bufexamac],0.996,0.974,1.01,0.956,1.01,0.991,0.997,0.967
O=C(O)COC(=O)Cc1ccccc1Nc1c(Cl)cccc1Cl [Aceclofenac],0.995,0.979,0.979,0.999,0.995,0.983,1.01,0.998
